The supplement of paper PMC13380429

The compounds below were run on Vero E6 infected with SARS-CoV-2 (assay: inhibition of SARS-CoV-2 cytopathic effect; higher = more antiviral protection, active = above 15). Conditions: 8.33 nM; 48 h.

| Compound | inhibition of SARS-CoV-2 cytopathic effect |
| --- | --- |
| COc1cccc(Nc2ncnn3ccc(CN4CC[C@@H](N)[C@H](O)C4)c23)c1 | 0.1% (inactive) |
| C[N+](C)(C)CCCCCCCCCC[N+](C)(C)C [decamethonium] | -4.24% (inactive) |
| Cc1ccnc2c1NC(=O)c1cccnc1N2C1CC1 [nevirapine] | 2.22% (inactive) |
| CS(=O)(=O)Nc1ccc(-c2coc3cc(OCc4cccc(C(=O)O)c4)ccc3c2=O)cc1 | 1.73% (inactive) |
| CCc1nc2ccc(Cl)cn2c1C(=O)NCc1ccc(N2CCC(c3ccc(OC(F)(F)F)cc3)CC2)cc1 | 1.98% (inactive) |
| C=CC1=C(C(=O)O)N2C(=O)[C@@H](NC(=O)/C(=N\O)c3csc(N)n3)[C@H]2SC1 [cefdinir] | 2.62% (inactive) |
| C[N+]12CCCCC1CCC(=C(c1cccs1)c1cccs1)C2 (centres undefined) [tiquizium] | -0.22% (inactive) |
| Cc1cc(OCCCS(C)(=O)=O)cc(C)c1-c1cccc(COc2ccc3c(c2)OC[C@H]3CC(=O)O)c1 | 0.64% (inactive) |
| CCn1cc(C(=O)O)c(=O)c2cc(F)c(N3CCN(C)CC3)cc21 [pefloxacin] | -0.13% (inactive) |
| CC(C)C(=O)Nc1ccc([N+](=O)[O-])c(C(F)(F)F)c1 [flutamide] | -1.6% (inactive) |
| Cc1ncc([N+](=O)[O-])n1CC(O)CN1CCOCC1 (centres undefined) [morinidazole] | -0.21% (inactive) |
| O=c1c2ccccc2[se]n1-c1ccccc1 [Ebselen] | 0.73% (inactive) |
| CCCc1cc(C(N)=S)ccn1 [protionamide] | 2.36% (inactive) |
| C#CCOC(=O)C1=CCCN(C)C1 [arecaidine-propargyl-ester] | 0.55% (inactive) |
| Cc1c(-c2ccc(O)cc2)n(Cc2ccc(OCCN3CCCCCC3)cc2)c2ccc(O)cc12 [bazedoxifene] | -3.97% (inactive) |
| CN(Cc1ccccc1)C(=O)[C@H](Cc1ccc2ccccc2c1)NC(=O)[C@@H]1C[C@@H](O)CN1C(=O)c1cn(C)c2ccccc12 | 4.31% (inactive) |
| NC1(c2ccc(-c3nc4ccn5c(=O)[nH]nc5c4cc3-c3ccccc3)cc2)CCC1 | 0.48% (inactive) |
| CN(C)CCCSc1ccccc1NC(=O)/C=C/c1ccccc1 [cinanserin] | 0.94% (inactive) |
| c1cc(Cc2cnc[nH]2)ccn1 [immethridine] | 2.15% (inactive) |
| COc1cc(C(=O)N2CCC(N3CCN(C)CC3)CC2)ccc1Nc1ncc2c(n1)N(C)c1ccccc1C(=O)N2C | -0.23% (inactive) |

| Compound | inhibition of SARS-CoV-2 cytopathic effect |
| --- | --- |
| CC/C(=C(\c1ccc(O)cc1)c1ccc(OCCN(C)C)cc1)c1ccccc1 [afimoxifene] | 1.16% (inactive) |
| COc1cc(N2CCC(N3CCN(C)CC3)CC2)ccc1Nc1ncc(Cl)c(Nc2ccccc2P(C)(C)=O)n1 [brigatinib] | -1.85% (inactive) |
| CC#CCOC(=O)c1c(C)nc2sc3c(c2c1N)CCC(O)C3 (centres undefined) | 0.47% (inactive) |
| O=C(O)CCC(=O)OC[C@@H](NC(=O)C(Cl)Cl)[C@H](O)c1ccc([N+](=O)[O-])cc1 [chloramphenicol-sodium-succinate] | -0.01% (inactive) |
| CC(C)[C@H]1CC[C@H](C(=O)N[C@H](Cc2ccccc2)C(=O)O)CC1 [nateglinide] | 2.28% (inactive) |
| CC(C)(C)c1ccc(S(=O)(=O)/C=C/C#N)cc1 | 0.27% (inactive) |
| COc1ccc(S(=O)(=O)N2CCCN(S(=O)(=O)c3ccc(OC)c(OC)c3)CC2)cc1OC | -1.47% (inactive) |
| Cc1ccc(-n2sc(=O)n(Cc3ccc(F)cc3)c2=O)cc1 | -0.78% (inactive) |
| CCC[C@@H]1C[C@@H](C(=O)N[C@@H]([C@H]2O[C@H](SC)[C@H](O)[C@@H](O)[C@H]2O)[C@@H](C)O)N(C)C1 [lincomycin] | 2.66% (inactive) |
| C[N+](C)(C)CCOC(=O)CCC(=O)OCC[N+](C)(C)C [succinylcholine-chloride] | -1.42% (inactive) |
| CC(=O)SC[C@@H](C)C(=O)N1CCC[C@H]1C(=O)N[C@@H](Cc1ccccc1)C(=O)O [alacepril] | 0.59% (inactive) |
| COc1ccc(-c2cnc3c(-c4cccc5ncccc45)cnn3c2)cc1 | -0.75% (inactive) |
| Nc1nc(Cl)nc2c1ncn2[C@@H]1O[C@H](CO)[C@@H](O)[C@@H]1F [clofarabine] | 2.08% (inactive) |
| Cc1cc(N)c2ccccc2[n+]1CCCCCCCCCC[n+]1c(C)cc(N)c2ccccc21 [dequalinium] | 2.58% (inactive) |
| NC12CC3CC(CC(C3)C1)C2 [amantadine] | 1.94% (inactive) |
| CCNC(C)CN1CCc2c(c(=O)oc3ccccc23)C1 (centres undefined) | 0.86% (inactive) |
| C/C(=N\c1ccccc1N)c1c(C)cc(=O)n(O)c1O | -2.18% (inactive) |
| c1ccc(CCNc2nc(-c3ccccc3)cs2)cc1 [fanetizole] | 1.7% (inactive) |
| C[C@@H]([C@H](O)c1ccc(O)cc1)N1CCC(Cc2ccccc2)CC1 (racemic) [ifenprodil] | -0.2% (inactive) |
